The source made the active and inactive calls.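 Rule for the calls: active = z-score of at least 1.8 in each of two replicates, scored against plate mean and spread of sample wells; inactive = the rest.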
test: MELAS cybrid and Rieske KO viability enhancers – cell-based, MELAS cybrids, Rieske KO mouse fibroblasts, CellTiter-Glo, primary screen (AID 1508586); conditions: Rieske KO mouse fibroblast survival, low glucose, CellTiter-Glo 72 h;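 note: test concentration not given here; z relative to plate mean and SD of compound and empty wells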

Compound	z-score
CCC(C)C(=O)Nc1c(C(=O)OC)n(CC2CCCO2)c2ncc(NC3CCSC3)cc12 (stereo not drawn)	1.01
O=C(Nc1ccccc1Cl)N[C@H]1C[C@H]2C(=O)N[C@H](Cc3ccc(O)cc3)C(=O)N2C1	-0.509
COCCn1c(C(=O)OC)c(NC(=O)Cc2ccccc2)c2cc(NC(C)CCO)cnc21 (stereo not drawn)	0.262
C=CCn1nc(C(=O)N2CCSCC2)c2c1CCC(N1CCOc3ccc(Cl)cc3C1)C2 (stereo not drawn)	-0.713
CC(C)CCN1C(=O)N(C(C)C)C(=O)C12CCN(Cc1ccc(CN3CCCCC3)s1)CC2	-0.0124
Cc1cc(-c2cc3c(n(Cc4cccnc4)c2=O)CCN(C(=O)C2Cc4ccccc4O2)C3)ccc1F (stereo not drawn)	1.95
COc1cc(CN2CCc3c(cc(-c4cccc(F)c4)c(=O)n3CCn3ccc(C)n3)C2)ccc1O	0.944
CCOC(=O)c1nn(CC)c2c1CN(C(=O)Cn1nc(-c3ccccc3)c3ccccc3c1=O)CC2	0.472
CC1=C(C(=O)N2CC(=O)N(CC(C)C)CC(OCc3ccccc3)C2)OCCO1 (stereo not drawn)	-0.606
CCN1C(=O)N(CC(N)=O)C(=O)C12CCN(CC(C)Cc1ccc3c(c1)OCO3)CC2 (stereo not drawn)	-0.343
CCCCNC(=O)[C@@H]1C[C@H](CN2CCOCC2)CN(Cc2ccc(OC)c(OC)c2)C1	0.521
COc1cc(CN2CC(=O)N(CC3CCOCC3)CC(OCc3ccccn3)C2)cc2c1OCO2 (stereo not drawn)	4.95
Cc1ccc(-c2cc(C(=O)N3CCSCC3)cc(S(=O)(=O)N3CCOCC3)c2)s1	-0.0192
CC(C)CNC(=O)[C@@H]1C[C@H](CN2CCOCC2)CN(Cc2ccccc2)C1	0.562
CCn1c(C(=O)OC)c(NC(C)=O)c2cc(NCc3ccc(OC)cc3)cnc21	-0.331
Cc1ccc(S(=O)(=O)N2CCN3C(=O)[C@H](Cc4ccc(Cl)cc4)NC(=O)[C@H]3C2)cc1	-0.392
CC(C)CNC(=O)[C@@H]1C[C@H](CN2CCOCC2)CN(Cc2ccncc2)C1	-0.738
COc1cc(CN2CCc3c(c(C(=O)NCCCN4CCOCC4)nn3C)C2)cc2c1OCO2	-0.162
O=C(NCc1cccc(F)c1)N[C@H]1C[C@H]2C(=O)N[C@@H](COCc3ccccc3)C(=O)N2C1	-0.345
COCCCN1C(=O)N(Cc2ccccc2)C(=O)C12CCN(Cc1ccc(-c3ccco3)cc1)CC2	0.032

Compound	z-score
CCCCNC(=O)[C@@H]1C[C@H](CN2CCOCC2)CN(Cc2ccc3ccccc3c2)C1	0.627
CN(C)CCCNC(=O)[C@@H]1C[C@H](CN2CCOCC2)CN(CCc2ccccc2)C1	-0.139
C[C@@H](NC(=O)N[C@H]1C[C@H]2C(=O)N[C@H](Cc3ccc(O)cc3)C(=O)N2C1)c1ccccc1	-0.613
COc1cccc(C(=O)N2CCN3C(=O)[C@@H]4C[C@@H](O)CN4C(=O)[C@H]3C2)c1	0.379
CC(C)N1CCN(C(=O)c2cc(-c3ccccc3)cc(S(=O)(=O)N3CCSCC3)c2)CC1	-0.306
C=CCn1nc(C(=O)N2CCSCC2)c2c1CCC(NCCCSC)C2 (stereo not drawn)	-0.019
CCn1nc(C(=O)N2CCCCC2)c2c1CCC(NCc1ccc3c(c1)OCO3)C2 (stereo not drawn)	0.426
COc1ccc(-c2cc3c(n(C)c2=O)CCN(C2CCSC2)C3)c2ccc(C)nc12 (stereo not drawn)	-0.332
CC(C)[C@@H]1NC(=O)[C@@H]2C[C@H](NC(=O)c3cccc(Cl)c3)CN2C1=O	-0.848
CC(C)N1C(=O)N(C)C2(CCN(Cc3ccc4c(c3)Cc3ccccc3-4)CC2)C1=O	-0.55
O=C(NCCN1CCOCC1)c1cc(-c2ccccc2)cc(S(=O)(=O)N2CCSCC2)c1	-0.421
CC(C)NS(=O)(=O)c1cc(NCc2cnn(C)c2)cc(C(=O)NCc2cn3ccccc3n2)c1	-0.511
O=C(NCC1CCCO1)[C@@H]1C[C@H](CN2CCOCC2)CN(Cc2ccc3ccccc3c2)C1 (stereo partly drawn)	-0.753
Cc1ccc(-c2cc(C(=O)NCC3CC3)cc(S(=O)(=O)N3CCOCC3)c2)s1	0.0847
C[C@H]1NC(=O)[C@H]2CN(C(=O)Oc3ccc(Cl)cc3)CCN2C1=O	0.985
O=C1[C@@H]2C[C@@H](O)CN2C(=O)[C@H]2CN(Cc3ccc(CN4CCCCC4)s3)CCN12	-0.745
COC(=O)CCN1CC(OCc2ccncc2)CN(C(=O)Cc2c(F)cccc2Cl)CC1=O (stereo not drawn)	0.103
Cn1nc(C(=O)N2CCCCCC2)c2c1CCC(NCc1ccc(C(F)(F)F)cc1)C2 (stereo not drawn)	-0.22
CC(C)CN1C[C@@H](CN2CCOCC2)C[C@@H](C(=O)N2CCCC2)C1	-0.607

test: galactose survival enhancers in mitochondrial complex I cybrids – cell-based, galactose medium, ATP luminescence, primary screen (AID 1645843); conditions: complex I mutant cybrid cells, 72 h, stronger effect = higher value;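 note: positive z means more ATP and so rescue of galactose-driven cybrid death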

Compound	z-score
CCC(C)C(=O)Nc1c(C(=O)OC)n(CC2CCCO2)c2ncc(NC3CCSC3)cc12 (stereo not drawn)	-0.775 (inactive)
O=C(Nc1ccccc1Cl)N[C@H]1C[C@H]2C(=O)N[C@H](Cc3ccc(O)cc3)C(=O)N2C1	-0.455 (inactive)
COCCn1c(C(=O)OC)c(NC(=O)Cc2ccccc2)c2cc(NC(C)CCO)cnc21 (stereo not drawn)	-0.97 (inactive)
C=CCn1nc(C(=O)N2CCSCC2)c2c1CCC(N1CCOc3ccc(Cl)cc3C1)C2 (stereo not drawn)	0.51 (inactive)
CC(C)CCN1C(=O)N(C(C)C)C(=O)C12CCN(Cc1ccc(CN3CCCCC3)s1)CC2	1.27 (inactive)
Cc1cc(-c2cc3c(n(Cc4cccnc4)c2=O)CCN(C(=O)C2Cc4ccccc4O2)C3)ccc1F (stereo not drawn)	-0.785 (inactive)
COc1cc(CN2CCc3c(cc(-c4cccc(F)c4)c(=O)n3CCn3ccc(C)n3)C2)ccc1O	-0.15 (inactive)
CCOC(=O)c1nn(CC)c2c1CN(C(=O)Cn1nc(-c3ccccc3)c3ccccc3c1=O)CC2	0.925 (inactive)
CC1=C(C(=O)N2CC(=O)N(CC(C)C)CC(OCc3ccccc3)C2)OCCO1 (stereo not drawn)	0.39 (inactive)
CCN1C(=O)N(CC(N)=O)C(=O)C12CCN(CC(C)Cc1ccc3c(c1)OCO3)CC2 (stereo not drawn)	1.17 (inactive)
CCCCNC(=O)[C@@H]1C[C@H](CN2CCOCC2)CN(Cc2ccc(OC)c(OC)c2)C1	1.15 (inactive)
COc1cc(CN2CC(=O)N(CC3CCOCC3)CC(OCc3ccccn3)C2)cc2c1OCO2 (stereo not drawn)	-1.33 (inactive)
Cc1ccc(-c2cc(C(=O)N3CCSCC3)cc(S(=O)(=O)N3CCOCC3)c2)s1	0.905 (inactive)
CC(C)CNC(=O)[C@@H]1C[C@H](CN2CCOCC2)CN(Cc2ccccc2)C1	0.12 (inactive)
CCn1c(C(=O)OC)c(NC(C)=O)c2cc(NCc3ccc(OC)cc3)cnc21	-0.96 (inactive)
Cc1ccc(S(=O)(=O)N2CCN3C(=O)[C@H](Cc4ccc(Cl)cc4)NC(=O)[C@H]3C2)cc1	-0.845 (inactive)
CC(C)CNC(=O)[C@@H]1C[C@H](CN2CCOCC2)CN(Cc2ccncc2)C1	-0.6 (inactive)
COc1cc(CN2CCc3c(c(C(=O)NCCCN4CCOCC4)nn3C)C2)cc2c1OCO2	-0.765 (inactive)
O=C(NCc1cccc(F)c1)N[C@H]1C[C@H]2C(=O)N[C@@H](COCc3ccccc3)C(=O)N2C1	-0.285 (inactive)
COCCCN1C(=O)N(Cc2ccccc2)C(=O)C12CCN(Cc1ccc(-c3ccco3)cc1)CC2	-1.64 (inactive)

Compound	z-score
CCCCNC(=O)[C@@H]1C[C@H](CN2CCOCC2)CN(Cc2ccc3ccccc3c2)C1	-0.385 (inactive)
CN(C)CCCNC(=O)[C@@H]1C[C@H](CN2CCOCC2)CN(CCc2ccccc2)C1	-0.365 (inactive)
C[C@@H](NC(=O)N[C@H]1C[C@H]2C(=O)N[C@H](Cc3ccc(O)cc3)C(=O)N2C1)c1ccccc1	0.6 (inactive)
COc1cccc(C(=O)N2CCN3C(=O)[C@@H]4C[C@@H](O)CN4C(=O)[C@H]3C2)c1	0.555 (inactive)
CC(C)N1CCN(C(=O)c2cc(-c3ccccc3)cc(S(=O)(=O)N3CCSCC3)c2)CC1	1.2 (inactive)
C=CCn1nc(C(=O)N2CCSCC2)c2c1CCC(NCCCSC)C2 (stereo not drawn)	0.93 (inactive)
CCn1nc(C(=O)N2CCCCC2)c2c1CCC(NCc1ccc3c(c1)OCO3)C2 (stereo not drawn)	-1.14 (inactive)
COc1ccc(-c2cc3c(n(C)c2=O)CCN(C2CCSC2)C3)c2ccc(C)nc12 (stereo not drawn)	1.09 (inactive)
CC(C)[C@@H]1NC(=O)[C@@H]2C[C@H](NC(=O)c3cccc(Cl)c3)CN2C1=O	-0.675 (inactive)
CC(C)N1C(=O)N(C)C2(CCN(Cc3ccc4c(c3)Cc3ccccc3-4)CC2)C1=O	0.225 (inactive)
O=C(NCCN1CCOCC1)c1cc(-c2ccccc2)cc(S(=O)(=O)N2CCSCC2)c1	1.53 (inactive)
CC(C)NS(=O)(=O)c1cc(NCc2cnn(C)c2)cc(C(=O)NCc2cn3ccccc3n2)c1	1.27 (inactive)
O=C(NCC1CCCO1)[C@@H]1C[C@H](CN2CCOCC2)CN(Cc2ccc3ccccc3c2)C1 (stereo partly drawn)	0.17 (inactive)
Cc1ccc(-c2cc(C(=O)NCC3CC3)cc(S(=O)(=O)N3CCOCC3)c2)s1	0.15 (inactive)
C[C@H]1NC(=O)[C@H]2CN(C(=O)Oc3ccc(Cl)cc3)CCN2C1=O	0.585 (inactive)
O=C1[C@@H]2C[C@@H](O)CN2C(=O)[C@H]2CN(Cc3ccc(CN4CCCCC4)s3)CCN12	0.32 (inactive)
COC(=O)CCN1CC(OCc2ccncc2)CN(C(=O)Cc2c(F)cccc2Cl)CC1=O (stereo not drawn)	1.43 (inactive)
Cn1nc(C(=O)N2CCCCCC2)c2c1CCC(NCc1ccc(C(F)(F)F)cc1)C2 (stereo not drawn)	1.12 (inactive)
CC(C)CN1C[C@@H](CN2CCOCC2)C[C@@H](C(=O)N2CCCC2)C1	-0.485 (inactive)
